Measured values taken from PubChem BioAssay (NCATS).
Records with an inconclusive call do not appear. Active and inactive are the calls of the source. The call rests on the fitted dose curve; in most records, active means well fitted curve in the direction sought with a large enough effect; inconclusive means small, poorly fitted or top-dose-only effect, or another doubt; inactive means no such curve, though single readings can be large; an effect the other way counts as inactive or inconclusive.

Tests used:
[1] = qHTS of pediatric cancer cell lines to identify multiple opportunities for drug repurposing: Primary screen for A673 cells (AID 1347092); further: on the % scale 0 is the no-effect control and ±100 the full control effect; nearly all actives have a fitted effect of over 45% in size
Summary of the method: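 Luminescence from CellTiter-Glo, taken after 15 min at room temperature, served as the proxy for metabolically active cells following 48 h treatment. Both potency and efficacy were taken from curves fitted to the titration data.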

[2] = qHTS of pediatric cancer cell lines to identify multiple opportunities for drug repurposing: Primary screen for SK-N-MC cells (AID 1347093);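 further: series mostly up to about 46 µM; plate controls were DMSO neutral control for no effect and bortezomib for full effect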
Summary of the method: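 Metabolically active cells were quantified by ATP-dependent luminescence (CellTiter-Glo, 15 min at room temperature) following 48 h treatment. Cells had been plated at 500-1,000 per well and settled for 5 h beforehand.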

[3] = qHTS of pediatric cancer cell lines to identify multiple opportunities for drug repurposing: Primary screen for BT-37 cells (AID 1347094);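 further: series mostly up to about 57 µM; plate controls were DMSO for no effect and bortezomib for full effect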
Summary of the method: (§1)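 Readout: CellTiter-Glo luminescence, 48 h treatment. Controls DMSO (neutral) and bortezomib 2.3 µM final (positive). Potency and efficacy taken from primary-screen concentration-response curves.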

[4] = qHTS of pediatric cancer cell lines to identify multiple opportunities for drug repurposing: Primary screen for U-2 OS cells (AID 1347096);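 further: plate controls were DMSO wells for no effect and bortezomib positive control wells for full effect; nearly all actives have a fitted effect of over 50% in size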
Summary of the method: (§2)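 Viability after 48 h compound treatment at 37C, 500-1,000 cells/well, read as ATP luminescence with CellTiter-Glo. Primary screens used 11-point (MIPE, 0.78 nM-46 µM) or 8-point (NPC, 0.59 nM-46 µM) final concentrations; follow-up screens used 11-point dilutions.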

[5] = qHTS of pediatric cancer cell lines to identify multiple opportunities for drug repurposing: Primary screen for Saos-2 cells (AID 1347097); further: on the % scale 0 is the no-effect control and ±100 the full control effect; nearly all actives have a fitted effect of over 40% in size
Summary of the method: as §1

[6] = qHTS of pediatric cancer cell lines to identify multiple opportunities for drug repurposing: Primary screen for SK-N-SH cells (AID 1347098); further: on the % scale 0 is the no-effect control and ±100 the full control effect; nearly all actives have a fitted effect of over 65% in size
Summary of the method: (§3)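 Cells (500-1,000/well) rested 5 h, then received compounds for 48 h; metabolically active cells were measured by CellTiter-Glo luminescence. Final concentrations spanned up to 46 µM (MIPE, 11-point) or 0.59 nM-46 µM (NPC, 8-point) in primary screens, 11-point in follow-ups.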

[7] = qHTS of pediatric cancer cell lines to identify multiple opportunities for drug repurposing: Primary screen for NB1643 cells (AID 1347099);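 further: plate controls were DMSO neutral control for no effect and bortezomib positive control for full effect; nearly all actives have a fitted effect of over 50% in size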
Summary of the method: as §1

[8] = qHTS of pediatric cancer cell lines to identify multiple opportunities for drug repurposing: Primary screen for LAN-5 cells (AID 1347100);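 further: plate controls were DMSO neutral control for no effect and bortezomib positive control for full effect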
Summary of the method: as §2

[9] = qHTS of pediatric cancer cell lines to identify multiple opportunities for drug repurposing: Primary screen for BT-12 cells (AID 1347101);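 further: plate controls were DMSO for no effect and bortezomib positive control for full effect; nearly all actives have a fitted effect of over 25% in size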
Summary of the method: as §3

[10] = qHTS of pediatric cancer cell lines to identify multiple opportunities for drug repurposing: Primary screen for Rh18 cells (AID 1347102); further: on the % scale 0 is the no-effect control and ±100 the full control effect; nearly all actives have a fitted effect of over 65% in size
Summary of the method: as §2

[11] = qHTS of pediatric cancer cell lines to identify multiple opportunities for drug repurposing: Primary screen for OHS-50 cells (AID 1347103);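 further: plate controls were DMSO neutral control for no effect and bortezomib positive control for full effect; nearly all actives have a fitted effect of over 40% in size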
Summary of the method: as §3

[12] = qHTS of pediatric cancer cell lines to identify multiple opportunities for drug repurposing: Primary screen for RD cells (AID 1347104);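 further: plate controls were DMSO for no effect and bortezomib for full effect; nearly all actives have a fitted effect of over 55% in size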
Summary of the method: as §1

[13] = qHTS of pediatric cancer cell lines to identify multiple opportunities for drug repurposing: Primary screen for MG 63 (6-TG R) cells (AID 1347105); further: on the % scale 0 is the no-effect control and ±100 the full control effect; nearly all actives have a fitted effect of over 50% in size
Summary of the method: as §1

[14] = qHTS of pediatric cancer cell lines to identify multiple opportunities for drug repurposing: Primary screen for control Hh wild type fibroblast cells (AID 1347106);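 further: series mostly up to about 46 µM; on the % scale 0 is the no-effect control and ±100 the full control effect; a drop in luminescence marks cytotoxicity and a rise apparent proliferation; nearly all actives have a fitted effect of over 55% in size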
Summary of the method: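 Cells (500-1,000/well) in growth media were settled 5 h at 37 degrees C, then given compounds for 48 h. Viability was read as CellTiter-Glo luminescence. Primary runs used MIPE at 11 points (0.78 nM-46 µM) and NPC at 8 points (0.59 nM-46 µM); follow-ups used 11 points.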

[15] = qHTS of pediatric cancer cell lines to identify multiple opportunities for drug repurposing: Primary screen for Rh30 cells (AID 1347107); further: series mostly up to about 46 µM; on the % scale 0 is the no-effect control and ±100 the full control effect; nearly all actives have a fitted effect of over 75% in size
Summary of the method: as §2

[16] = qHTS of pediatric cancer cell lines to identify multiple opportunities for drug repurposing: Primary screen for Rh41 cells (AID 1347108);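 further: series mostly up to about 46 µM; luminescence drop marks cytotoxic hits; nearly all actives have a fitted effect of over 70% in size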
Summary of the method: as §1

[17] = qHTS of pediatric cancer cell lines to identify multiple opportunities for drug repurposing: Primary screen for NB-EBc1 cells (AID 1347095);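 further: plate controls were DMSO neutral control for no effect and bortezomib for full effect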
Summary of the method: as §1

CCn1cc(C(=O)O)c(=O)c2cc3c(cc21)OCO3
inactive: Potency [1] | Potency [2] | Potency [3] | Potency [4] | Potency [5] | Potency [6] | Potency [7] | Potency [8] | Potency [9] | Potency [10] | Potency [11] | Potency [12] | Potency [13] | outcome [14] | Potency [15] | Potency [16]

Cc1cccc(C)c1NC(=O)C(C)N (stereo unspecified)
inactive: Potency [1] | Potency [2] | Potency [3] | Potency [17] | Potency [5] | Potency [6] | Potency [7] | Potency [8] | Potency [10] | Potency [11] | Potency [12] | Potency [13] | outcome [14] | Potency [15] | Potency [16]

NCCCNCCSP(=O)(O)O
inactive: activity change, negative = cytotoxic [1] 5.74% [at 9.22 µM] | activity change, negative = cytotoxic [2] -14.6% [at 9.22 µM] | activity change, negative = cytotoxic [3] 7.29% [at 11.5 µM] | activity change, negative = cytotoxic [17] 10.2% [at 9.22 µM] | activity change, negative = cytotoxic [5] -20.9% [at 9.22 µM] | activity change, negative = cytotoxic [6] -0.785% [at 11.4 µM] | activity change, negative = cytotoxic [7] 7.51% [at 9.22 µM] | activity change, negative = cytotoxic [8] 27.4% [at 9.22 µM] | activity change, negative = cytotoxic [9] 8.37% [at 11.5 µM] | activity change, negative = cytotoxic [10] 9.05% [at 9.22 µM] | activity change, negative = cytotoxic [11] 5.02% [at 11.5 µM] | activity change, negative = cytotoxic [12] 5.99% [at 9.22 µM] | activity change, negative = cytotoxic [14] 2.73% [at 9.22 µM] | activity change, negative = cytotoxic [15] 17.5% [at 9.22 µM] | activity change, negative = cytotoxic [16] 20.1% [at 9.22 µM]

NS(=O)(=O)c1cc2c(cc1Cl)NC(C1CC3C=CC1C3)NS2(=O)=O (stereo unspecified)
inactive: Potency [1] | Potency [2] | Potency [3] | Potency [4] | Potency [5] | Potency [6] | Potency [7] | Potency [8] | Potency [9] | Potency [10] | Potency [11] | Potency [12] | Potency [13] | outcome [14] | Potency [15] | Potency [16]

c1cnc(N2CCN(Cc3ccc4c(c3)OCO4)CC2)nc1
inactive: Potency [1] | Potency [2] | Potency [3] | Potency [17] | Potency [5] | Potency [6] | Potency [7] | Potency [8] | Potency [10] | Potency [11] | Potency [12] | outcome [14] | Potency [15] | Potency [16]

NC(Cc1ccc(Cl)cc1)C(=O)O (stereo unspecified)
inactive: activity change, negative = cytotoxic [1] 16% [at 0.597 µM] | activity change, negative = cytotoxic [2] -1.75% [at 0.597 µM] | activity change, negative = cytotoxic [3] 9.97% [at 0.745 µM] | activity change, negative = cytotoxic [4] 18.1% [at 0.597 µM] | activity change, negative = cytotoxic [5] 1.27% [at 0.597 µM] | activity change, negative = cytotoxic [6] -6.57% [at 0.741 µM] | activity change, negative = cytotoxic [7] 9.7% [at 0.597 µM] | activity change, negative = cytotoxic [8] 0.0057% [at 0.597 µM] | activity change, negative = cytotoxic [9] 7.02% [at 0.745 µM] | activity change, negative = cytotoxic [10] 15.1% [at 0.597 µM] | activity change, negative = cytotoxic [11] 9.59% [at 0.73 µM] | activity change, negative = cytotoxic [12] 7.62% [at 0.597 µM] | activity change, negative = cytotoxic [13] 9.57% [at 0.597 µM] | activity change, negative = cytotoxic [14] 6.18% [at 0.597 µM] | activity change, negative = cytotoxic [15] 30.5% [at 0.597 µM] | activity change, negative = cytotoxic [16] 28% [at 0.597 µM]

CN(C)CCN(Cc1cccs1)c1ccccn1
inactive: Potency [1] | Potency [2] | Potency [3] | Potency [17] | Potency [5] | Potency [6] | Potency [7] | Potency [8] | Potency [9] | Potency [10] | Potency [12] | outcome [14] | Potency [15] | Potency [16]

CC(C(=O)O)c1ccc(CC2CCCC2=O)cc1 (stereo unspecified)
inactive: Potency [1] | Potency [2] | Potency [3] | Potency [4] | Potency [5] | Potency [6] | Potency [7] | Potency [8] | Potency [10] | Potency [11] | Potency [12] | Potency [13] | outcome [14] | Potency [15] | Potency [16]
